Laboratory results as given in article PMC4336329 (PLoS ONE, 2015).
Screen size: about 310,000 compounds; about 14,000 (4.5%) showed an effect of 50% or more. The effect is printed as a negative number. The entries come from a sample that favours strong results as a whole.

Target: human ether-à-go-go-related gene (hERG) potassium channel (human, UniProt Q12809)
Test: primary screen, population patch clamp on CHO cells stably expressing hERG; higher = less effect of the substance
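Also: peak tail current of the secondary pulse compared with the same well before compound.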

Chain of human ether-à-go-go-related gene (hERG) potassium channel (Q12809 whole entry, looked up): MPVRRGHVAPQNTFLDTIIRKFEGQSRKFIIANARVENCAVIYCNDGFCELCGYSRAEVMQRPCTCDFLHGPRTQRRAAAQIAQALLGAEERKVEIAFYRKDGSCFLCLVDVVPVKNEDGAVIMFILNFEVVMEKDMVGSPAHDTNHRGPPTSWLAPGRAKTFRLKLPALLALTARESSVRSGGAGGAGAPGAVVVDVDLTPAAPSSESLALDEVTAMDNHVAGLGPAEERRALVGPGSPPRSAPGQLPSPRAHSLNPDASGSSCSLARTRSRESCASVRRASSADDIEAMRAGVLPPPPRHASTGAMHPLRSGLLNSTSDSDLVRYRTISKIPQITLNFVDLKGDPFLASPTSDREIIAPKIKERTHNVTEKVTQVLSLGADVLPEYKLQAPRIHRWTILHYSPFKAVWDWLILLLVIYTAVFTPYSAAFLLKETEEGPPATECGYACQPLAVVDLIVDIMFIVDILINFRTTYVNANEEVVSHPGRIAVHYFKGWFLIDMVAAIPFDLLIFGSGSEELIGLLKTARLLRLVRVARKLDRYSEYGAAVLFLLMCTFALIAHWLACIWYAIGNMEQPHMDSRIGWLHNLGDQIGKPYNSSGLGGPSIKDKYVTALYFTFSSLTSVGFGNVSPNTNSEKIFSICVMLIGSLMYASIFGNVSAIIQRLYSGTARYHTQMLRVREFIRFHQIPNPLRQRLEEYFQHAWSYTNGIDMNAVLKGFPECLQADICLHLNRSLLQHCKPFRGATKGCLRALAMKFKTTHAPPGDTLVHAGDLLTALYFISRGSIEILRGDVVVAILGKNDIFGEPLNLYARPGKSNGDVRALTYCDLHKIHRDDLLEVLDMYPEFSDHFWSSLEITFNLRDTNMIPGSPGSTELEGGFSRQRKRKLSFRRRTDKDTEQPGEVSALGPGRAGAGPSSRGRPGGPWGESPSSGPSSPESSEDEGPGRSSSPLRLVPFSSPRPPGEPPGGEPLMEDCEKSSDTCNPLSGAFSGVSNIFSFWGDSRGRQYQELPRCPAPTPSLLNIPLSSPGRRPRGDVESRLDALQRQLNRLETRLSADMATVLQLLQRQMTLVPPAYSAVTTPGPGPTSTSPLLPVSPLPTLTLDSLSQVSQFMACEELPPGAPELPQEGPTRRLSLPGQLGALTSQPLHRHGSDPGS

SMILES	hERG current change (%, negative = inhibition) at 10uM
COC(=O)c1ccc2nc(NC(=O)C3CC3)sc2c1	14%
Cc1nnc(NC(=O)/C=C/c2ccco2)s1	26.3%
Cc1ccc(N2CCN(C(=O)c3ccccc3)CC2)c(C)c1	-18.4%
CCOC(=O)c1c(S(=O)(=O)NCC(=O)Nc2ccc(F)cc2)c(C)n(C)c1C	14.5%
Cl.Nc1nc(-c2ccc3c(c2)OCCO3)cs1	19.4%
CC1(C)CC(=O)c2sc(N3CCCCC3)nc2C1	-2.83%
COc1ccc(CC(=O)N2CCc3ccccc3C2)cc1	3.67%
COc1ccc([N+](=O)[O-])cc1NC(=O)CCN1CCN(C)CC1	16.3%
O=C(CN1C(=O)C2CC=CCC2C1=O)Nc1cc(C(F)(F)F)ccc1N1CCCC1 (stereo not shown)	-24.6%
Cc1cccc(CCN=c2c([N+](=O)[O-])nn(-c3ccccc3)n2O)c1	-15.5%
Cc1cccc(NC(=O)c2ccc3c(=O)n4c(nc3c2)CCCCC4)n1	-67.2%
Cc1ccc(C(=O)N2CCN(C)CC2)cc1S(=O)(=O)N1CCCCCC1	-25.9%
CC12CC[C@H]3[C@@H](CCC4(O)C[C@H](O)CCC34/C=N/NC(=O)c3ccc(O)cc3)C1(O)CCC2C1=CC(=O)OC1 (stereo partly shown)	15%
CN(C)CC/C=C1/c2ccccc2Sc2ccc(Cl)cc21	-8.11%
CC(C(=O)NC1CCCc2ccccc21)N1CCN(c2ccc(F)cc2)CC1 (stereo not shown)	-35.6%
CC(C(=O)Nc1ccccc1Br)c1ccc([N+](=O)[O-])cc1 (stereo not shown)	-35.5%
CN1CCN(Cc2c(O)ccc3occ(C(=O)c4ccccc4)c23)CC1	-39.3%
O=C(COC(=O)c1ccc(O)cc1)Nc1cc(C(F)(F)F)ccc1N1CCOCC1	-25%
CCOc1ccc(NC(=O)Cn2nnc(C(=O)NCc3ccco3)c2N)cc1	15.1%
CC(C)(C)C(=O)N1CCN(c2ccc([N+](=O)[O-])cc2-n2cccc2)CC1	-26.3%
c1ccc(-c2nc(N3CCN(c4ccccc4)CC3)nc(-n3ccnc3)n2)cc1	-2.66%
Cc1cccc2sc(N(CCCN(C)C)C(=O)c3nc4ccccc4s3)nc12.Cl	4.2%
CCOc1ccc(Cl)cc1CNCCc1ccccc1F.Cl	-59.8%
O=C(Nc1cc(Cl)ccc1N1CCOCC1)c1cccnc1Cl	1.8%
Cc1ccc(C2=NN(CCC(=O)NCCCN3CCOCC3)C(=O)CC2)cc1	-52.3%
O=C(Cc1ccccc1[N+](=O)[O-])Nc1ccccc1C(=O)N1CCCC1	23.2%
Cc1ccc(CN2CCSCC2)c(C)c1	16.9%
CCN(CCCNC(=O)CCC(=O)N1CCOc2ccccc21)Cc1ccccc1	-62.5%

SMILES	hERG current change (%, negative = inhibition) at 10uM
CCN(CC)S(=O)(=O)c1ccc(N2CCN(CCOc3ccc(OC)cc3)CC2)nc1	-46.8%
Cc1ccc(C(=O)N2CCC(C)CC2)cc1C	8.09%
CCCCNC(=O)CSc1nnc(NC(C)=O)s1	-10.6%
Cc1ccc(OCC(O)CN2CCCC2)cc1 (stereo not shown)	11.5%
CCOC(=O)CSC1=N/C(=C\c2cc(OC)c(OC)c(OC)c2)C(=O)N1C	-7.36%
C/C(CC(=O)NCc1ccc(Cl)cc1)=N\NC(=O)COc1ccc(C)cc1Br	-33.1%
N#Cc1ccccc1NC(=O)CN1CCN(Cc2ccccc2)CC1	-60.1%
CCCCc1ccc(N/C(N)=N/c2nc(C)cc(C)n2)cc1	-70.1%
NC(=O)CCCn1c(C(=O)c2ccc(Cl)cc2)c2ccc(C(F)(F)F)cc2[n+]1[O-]	-77.9%
CCN(CC(=O)Nc1cccc(S(N)(=O)=O)c1)Cc1nc2ccccc2c(=O)[nH]1	3.49%
COC(=O)c1sc(S(=O)(=O)NCc2ccccc2)c(C(=O)OC)c1C	-50.4%
O=c1c2cc(NC(=S)N3CCCCCC3)ccc2nc2n1CCCCC2	-43.9%
CC(c1ccccc1)N1CCC(CNC(=S)Nc2cccc(Cl)c2)C1 (stereo not shown)	-29.2%
CC(C)(C)NC(=O)CN(c1cccc([N+](=O)[O-])c1)S(=O)(=O)c1ccccc1	-11.5%
Cc1ccsc1C(=O)NNC(=O)COc1ccccc1Cl	16.9%
O=C(CNc1n[nH]c(=O)[nH]c1=O)N/N=C/c1ccccc1	2.89%
CN1CCN(CCc2nc3cc(NC(=O)COc4ccc([N+](=O)[O-])cc4)ccc3n2C)CC1	16.1%
COc1ccc(CNC(=O)CCOc2ccc(C(C)(C)C)cc2)cc1	8.47%
Cc1ccc(C(c2nnnn2CC2CCCO2)N2CCN(C)CC2)cc1.Cl (stereo not shown)	-7.48%
Cc1cccc(C(=O)N/N=C/c2ccc(OC3CSC3)cc2)c1	-92.4%
CN1CCSc2ccc(C(=O)NCc3cccc(F)c3)cc21	16.6%
COc1ccc(S(=O)(=O)N2CCCCCC2)cc1C(=O)N(C)Cc1ccc(Cl)cc1Cl	-23.1%
Fc1ccc(NC(=S)N/N=C/c2ccc(F)c(F)c2)c(F)c1	13%
O=C1NC(=S)N/C1=C/c1cc([N+](=O)[O-])ccc1O	12.8%
COc1ccc(S(=O)(=O)N2CCC(C(=O)NCc3ccco3)CC2)cc1	-25.4%
COc1ccc(CCNC(=O)c2nc3ncccn3n2)cc1OC	18.6%
CCOc1ccc(S(=O)(=O)N2CCC(C(=O)NC3CCCCC3)CC2)cc1	18.3%
